ABCB6 inh MLPCN: inhibitors of human ABC transporter ABCB6. fluorescence ratio to DMSO, % at 10 µM. AID 602162. K562-ABCB6 porphyrin accumulation, flow cytometry, 1 h; active compounds read low. 0.19% of 360,000 active. Q9NP58;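 active = fluorescence ratio to DMSO below 75%, the collection mean minus 3 SD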;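 note: signal is porphyrin accumulated inside mitochondria; 100% equals median channel fluorescence of DMSO control wells; lower ratio means ABCB6 inhibition with less porphyrin fluorescence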
Target sequence (Q9NP58 whole entry, looked up): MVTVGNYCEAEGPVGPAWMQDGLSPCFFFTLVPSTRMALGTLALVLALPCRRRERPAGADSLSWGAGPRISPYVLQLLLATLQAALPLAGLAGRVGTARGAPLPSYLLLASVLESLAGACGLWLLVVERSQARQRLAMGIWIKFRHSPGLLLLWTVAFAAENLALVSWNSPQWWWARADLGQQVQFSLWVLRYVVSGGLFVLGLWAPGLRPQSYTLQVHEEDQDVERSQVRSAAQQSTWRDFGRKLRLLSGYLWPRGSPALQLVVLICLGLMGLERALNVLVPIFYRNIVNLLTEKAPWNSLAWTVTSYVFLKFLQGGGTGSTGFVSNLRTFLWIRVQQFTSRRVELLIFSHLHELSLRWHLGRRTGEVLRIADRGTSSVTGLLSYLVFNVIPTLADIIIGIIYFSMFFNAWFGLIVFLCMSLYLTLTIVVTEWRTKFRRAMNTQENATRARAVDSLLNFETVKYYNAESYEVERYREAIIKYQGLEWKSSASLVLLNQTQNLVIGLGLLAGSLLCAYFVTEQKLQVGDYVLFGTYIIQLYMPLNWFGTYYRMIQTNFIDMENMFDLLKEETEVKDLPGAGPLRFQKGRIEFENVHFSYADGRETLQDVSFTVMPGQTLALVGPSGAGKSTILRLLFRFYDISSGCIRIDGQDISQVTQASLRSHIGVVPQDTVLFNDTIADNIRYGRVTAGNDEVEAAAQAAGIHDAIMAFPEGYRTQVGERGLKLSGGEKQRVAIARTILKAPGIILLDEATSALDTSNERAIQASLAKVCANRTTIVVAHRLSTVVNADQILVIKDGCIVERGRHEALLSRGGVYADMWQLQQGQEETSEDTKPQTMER
Myeloid diff MLP: compounds promoting myeloid differentiation. ER-HoxA9 myeloid progenitors, lysozyme-GFP differentiation, flow cytometry. calls only at 10 µM. 1% of 360,000 active. AID 624256;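 active = normalized GFP-positive differentiation at or above the plate's own cutoff, the solvent-only control mean plus 3 SD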;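 note: cells exposed to compound for four days before flow analysis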
iPSC survival up: increases survival of single human iPS cells; hiPSC single-cell survival, ATPlite luminescence; 100% = ROCK inhibitor wells, 0% = DMSO; survival enhancement, % at 20 µM; 0.044% of 360,000 active; in the data active = survival enhancement above about 18%;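 note: cells exposed to compounds for 16 hours before the ATP read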
Cardio protect: myocardial damage modulation in H9c2 cells; 0.63% of 360,000 active; AID 588492; protection from H2O2 cell death, % at 20 µM; H9c2 cardiomyocytes, H2O2 injury protection, ATPLite, 2 h;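 active = compounds giving at least 50% protection of heart cells from peroxide-induced death in the single-dose screen, raw or plate-pattern-corrected value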;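 note: 0% = DMSO wells with peroxide and 100% = DMSO wells without peroxide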
MIN6 prolif: induces beta-cell replication in MIN6 cells; MIN6 cells proliferation, ATPlite luminescence, 48 h; cells starved in 0.2% serum; 100% = growth in 10% serum; proliferation, % at 10 µM; 0.29% of 330,000 active; AID 2380;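 active = compounds whose signal lies at least 3.5 SD above the mean of all wells on their plate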;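 note: 0% = DMSO-treated cells in low-serum medium and 100% = 10% serum control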
The depositor's hits bear a star. Sampled rows, rich in hits. Any-hit rate of the full collection: about 2.2%.

COc1cccc(N2CCN(C(C)C(=O)NC34CC5CC(CC(C5)C3)C4)CC2)c1 (centres undefined) was read as ABCB6 inh MLPCN 99.0, Myeloid diff MLP active, iPSC survival up 1.1, Cardio protect -1.4 and MIN6 prolif 0.0.
O=c1[nH]c2ccccc2nc1/C=C/c1ccc(F)cc1 was read as ABCB6 inh MLPCN 180.0, Myeloid diff MLP active, iPSC survival up -1.1, Cardio protect -14.0 and MIN6 prolif -3.1.
Screening CC(C)c1ccccc1NC(=O)COC(=O)Cc1c[nH]c2ccccc12 returned ABCB6 inh MLPCN 102.0, Myeloid diff MLP inactive, iPSC survival up 2.6, Cardio protect 0.1 and MIN6 prolif 0.4.
Screening C[n+]1c2n(c3ccccc31)N=C(c1ccc(Cl)cc1)CS2 returned ABCB6 inh MLPCN 96.0, Myeloid diff MLP active, iPSC survival up -0.2, Cardio protect -11.2 and MIN6 prolif -6.3.
Screening COc1ccc(NS(=O)(=O)c2cc(NC(=O)C3CC3)ccc2N2CCCCC2)cc1 returned ABCB6 inh MLPCN 94.0, Myeloid diff MLP active, iPSC survival up 0.6, Cardio protect -16.4 and MIN6 prolif -4.2.
CCN(CC)CCCn1c2c(c(SCC(=O)Nc3cccc(C(C)=O)c3)nc1=O)CCC2 was read as ABCB6 inh MLPCN 93.0, Myeloid diff MLP inactive, iPSC survival up -0.3, Cardio protect 18.7 and MIN6 prolif -0.5.
`O=C(N/N=C/c1ccccn1)c1cc(-c2ccc(Cl)s2)[nH]n1` gave ABCB6 inh MLPCN 94.0, Myeloid diff MLP inactive, iPSC survival up -0.7, Cardio protect 59.2* and MIN6 prolif 0.0.
For COC(=O)c1cc(Cl)c(NC(=O)/C=C/c2ccc(OC)c(OC)c2)cc1OC the results were ABCB6 inh MLPCN 99.0, Myeloid diff MLP inactive, iPSC survival up 3.5, Cardio protect 68.0* and MIN6 prolif -1.2.
Screening Cc1c(C(=O)NCC2COc3ccccc3O2)oc2ccc(S(=O)(=O)N3CCOCC3)cc12 (centres undefined) returned ABCB6 inh MLPCN 96.0, Myeloid diff MLP inactive, iPSC survival up -1.6, Cardio protect 60.0* and MIN6 prolif -2.7.
For N#CCSc1ccccc1NC(=O)COC(=O)Cc1c[nH]c2ccccc12 the results were ABCB6 inh MLPCN 136.0, Myeloid diff MLP active, iPSC survival up -0.4, Cardio protect 2.1 and MIN6 prolif 0.6.
For O=C(c1ccccc1)c1coc2ccc(O)c(CN3CCOCC3)c12 the results were ABCB6 inh MLPCN 100.0, Myeloid diff MLP inactive, iPSC survival up -1.2, Cardio protect 6.8 and MIN6 prolif 0.0.
Screening N#Cc1cc(C(=O)c2ccccc2OCC(=O)Nc2ccccc2)cn(C2CCCCC2)c1=O returned ABCB6 inh MLPCN 102.0, Myeloid diff MLP inactive, iPSC survival up -0.2, Cardio protect -2.2 and MIN6 prolif -1.9.
For Cn1cccc1Cc1nnc(SCC(=O)Nc2cccc(F)c2)n1CCc1ccccc1 the results were ABCB6 inh MLPCN 102.0, Myeloid diff MLP inactive, iPSC survival up -2.7, Cardio protect 15.3 and MIN6 prolif -4.5.
Screening Cc1ccc(NC(=O)/C=C/c2cccc(C(F)(F)F)c2)cc1 returned ABCB6 inh MLPCN 94.0, Myeloid diff MLP inactive, iPSC survival up -0.5, Cardio protect -4.1 and MIN6 prolif -0.1.
For O=C1CC(c2ccccc2)Sc2ccccc2N1 (centres undefined) the results were ABCB6 inh MLPCN 94.0, Myeloid diff MLP inactive, iPSC survival up 5.3, Cardio protect -4.2 and MIN6 prolif -2.2.
Screening CCOC(=O)c1oc2ccc(S(=O)(=O)n3nc(-c4ccc(OC)cc4)cc3N)cc2c1C returned ABCB6 inh MLPCN 98.0, Myeloid diff MLP inconclusive, iPSC survival up 1.6, Cardio protect -20.8 and MIN6 prolif -2.9.
`CC1=N/C(=C\c2ccc(OC(C)C)cc2)C(=O)N1c1ccc(C(=O)O)cc1` gave ABCB6 inh MLPCN 106.0, Myeloid diff MLP active, iPSC survival up 0.4, Cardio protect 8.4 and MIN6 prolif -4.3.
For COc1cccc(/C=N/NC(=O)CNC(=O)COc2ccccc2)c1O the results were ABCB6 inh MLPCN 97.0, Myeloid diff MLP inactive, iPSC survival up -0.4, Cardio protect 29.1 and MIN6 prolif -2.0.
`OC1(c2ccc(F)cc2)CN(c2ccccc2)C2=[N+]1CCS2` (centres undefined) gave ABCB6 inh MLPCN 101.0, Myeloid diff MLP inactive, iPSC survival up 2.0, Cardio protect -2.3 and MIN6 prolif 1.2.
CC1(C)CC2CC(C)(CN2C(=O)COC(=O)c2n[nH]c(=O)c3ccccc23)C1 (centres undefined) was read as ABCB6 inh MLPCN 113.0, Myeloid diff MLP inactive, iPSC survival up 8.5, Cardio protect 60.1* and MIN6 prolif 1.9.

Compound activity deposited in PubChem BioAssay by several laboratories.
